Results published in PubChem BioAssay (NCI).
This is part of a sample that, as a whole, favours compounds with a hit. Of some 83,000 tested, about 20% had one in any assay.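 Plates (96-well) were seeded with cells, treated with compound at one concentration, and incubated for 48 hours before percent growth was determined.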 Activity calls are given as the source filed them. The calls were made as follows: active = growth percent below 10; inactive = the rest.

Experiments:
Assay in all cases: NCI-60 one-dose screen, 48 h (100 = growth as untreated, 0 = no growth, -100 = all killed)
Conditions in all cases: 10 µM unless noted
[1] = tested on: NCI-H23 lung
[2] = tested on: NCI-H226 lung
[3] = tested on: NCI-H322M lung
[4] = tested on: HOP-62 NSCLC
[5] = tested on: NCI-H460 lung
[6] = tested on: HOP-92 NSCLC
[7] = tested on: NCI-H522 lung
[8] = tested on: A549/ATCC NSCLC
[9] = tested on: 786-0 renal
[10] = tested on: COLO 205 colon
[11] = tested on: DU-145 prostate
[12] = tested on: K-562 leukemia
[13] = tested on: MALME-3M melanoma
[14] = tested on: MDA-MB-231 breast
[15] = tested on: RXF 393 renal
[16] = tested on: SF-268 CNS
[17] = tested on: SF-295 CNS
[18] = tested on: SF-539 CNS
[19] = tested on: UACC-257 melanoma
[20] = tested on: M14 melanoma

Measured: growth

COc1cc(C(=O)N2N=C(c3ccc(S(C)(=O)=O)cc3)CC2c2ccco2)cc(OC)c1OC (stereo not given)
inactive: [1] 76.9% | [2] 77.4% | [3] 95% | [4] 67.3% | [5] 58.2% | [6] 39.8% | [7] 11.9% | [8] 58.2% | [9] 75.1% | [10] 69.8% | [11] 82.5% | [12] 73.2% | [13] 61.7% | [14] 66.4% | [15] 66.4% | [16] 87.6% | [17] 42.9% | [18] 79.1% | [19] 80.6% | [20] 65.2%

O=C(S)CNC(=O)c1ccccc1
inactive: [1] 94.3% | [2] 101% | [3] 95.1% | [4] 92.7% | [5] 105% | [6] 74.7% | [7] 86.4% | [8] 99.8% | [9] 98.1% | [10] 107% | [11] 98.8% | [12] 95.1% | [13] 84.2% | [14] 97.6% | [15] 92.7% | [16] 86.5% | [17] 111% | [18] 93.4% | [19] 98% | [20] 95.9%

COc1ccc(/C=C/c2c(C(=O)/C=C/c3ccc(C(F)(F)F)cc3)c(C)nc3ccccc23)cc1
inactive: [8] 65.4% | [16] 14.6%
active: [1] -23% | [2] -38.3% | [3] 6.19% | [4] -1.82% | [5] -58.9% | [6] -64.3% | [7] -0.88% | [9] -72.5% | [10] -28.4% | [11] -81% | [12] 8.15% | [13] -46.7% | [14] -20.2% | [15] -83.9% | [17] -49.3% | [18] -76.2% | [19] -38% | [20] -15%

O=C(Cc1ccc(F)c(Cl)c1)Nc1cc(C2(C(F)(F)F)CC2)nn1CC1CCCCC1
active: [1] -2.27% | [3] 9.83% | [4] -8.44% | [5] 3.01% | [6] -14.9% | [7] -28.1% | [8] 9.72% | [9] 9.17% | [10] -86.2% | [13] -24.1% | [14] -60.3% | [15] -28.7% | [16] 9.97% | [17] 1.21% | [18] 8.62% | [19] -9.88%
inactive: [2] 14.5% | [11] 20.9% | [12] 11.1% | [20] 17.1%

CCN1C(=O)N(CC)C2Nn3c(s/c(=C\c4ccc([N+](=O)[O-])cc4)c3=O)=NC21 (stereo not given)
inactive: [1] 69.3% | [2] 80.1% | [3] 89.7% | [4] 96.2% | [5] 98.3% | [6] 84.1% | [8] 82.4% | [9] 85.1% | [10] 35.5% | [11] 91.8% | [12] 29.4% | [13] 70.3% | [14] 47.8% | [15] 103% | [16] 90% | [17] 93.9% | [18] 94.3% | [19] 43.4% | [20] 48%
active: [7] 9.71%

O=C1c2cccc3cccc(c23)C(=O)N1Nc1nc(NC2CCCCC2)nc(N2CCOCC2)n1
inactive: [1] 95.4% | [2] 98% | [3] 93.4% | [4] 91.3% | [5] 102% | [6] 86.3% | [7] 93.5% | [8] 95% | [9] 104% | [10] 107% | [11] 108% | [12] 88.9% | [13] 90.1% | [14] 82.9% | [15] 109% | [16] 99.7% | [17] 105% | [18] 98.4% | [19] 100% | [20] 95.4%

CCCCCCCCCCCCCCCCCCOc1ccccc1CC(=O)OCC[N+](CC)(CC)CC
active: [6] 6.81% | [10] -27.3% | [12] 6.67% | [13] -8.97% | [14] -17.3% | [15] -16.9%
inactive: [1] 13.1% | [2] 53.7% | [3] 70.6% | [4] 41% | [5] 34.6% | [7] 10.5% | [8] 29.3% | [9] 22.6% | [11] 33.9% | [16] 23.8% | [17] 27.9% | [18] 18.5% | [19] 48.1% | [20] 26.8%

Cn1cc(-c2cc3ncnc(Nc4ccc(CC(=O)Nc5cc(C(C)(C)C)nn5C)cc4)c3s2)cn1
inactive: [1] 60% | [2] 38% | [3] 46.4% | [4] 71% | [5] 43.5% | [6] 70% | [7] 41.5% | [8] 42.1% | [9] 43.7% | [10] 52.9% | [11] 40.3% | [12] 17% | [13] 56.7% | [14] 47.7% | [16] 51.8% | [17] 58.1% | [18] 47.4% | [19] 83.9% | [20] 39.2%
active: [15] 9.8%

COc1c(C2CC(=O)Nc3c2c(C)nn3-c2nc3ccccc3[nH]2)cc2c(c1OC)OCO2 (stereo not given)
inactive: [1] 48.2% | [2] 75.8% | [3] 78.5% | [4] 43.4% | [5] 35.6% | [6] 70.9% | [7] 53.3% | [8] 35.8% | [9] 67.6% | [10] 84.1% | [11] 80.2% | [12] 15.1% | [13] 86.5% | [14] 68.4% | [15] 27.1% | [16] 62.1% | [17] 19.8% | [18] 59.8% | [19] 67.1% | [20] 33.3%

COc1ccc(N2C(=O)C(Oc3ccccc3)C2c2ccc(C)cc2)cc1 (stereo not given)
inactive: [1] 91% | [2] 114% | [3] 103% | [4] 104% | [5] 103% | [6] 66.8% | [7] 94.2% | [8] 90.5% | [9] 98.5% | [10] 107% | [11] 113% | [12] 95.1% | [13] 93.4% | [14] 101% | [15] 126% | [16] 102% | [17] 89.6% | [18] 98.6% | [19] 95.3% | [20] 93.1%

C=C1C(=O)O[C@H]2[C@H]1CC/C(COC(=O)CSCC(=O)OC/C1=C/CC[C@@]3(C)O[C@H]3[C@H]3OC(=O)C(=C)[C@@H]3CC1)=C\CC[C@@]1(C)O[C@@H]21
inactive: [1] 58.1% | [2] 91.6% | [3] 90.7% | [4] 92.7% | [5] 73.9% | [8] 72.8% | [11] 50.3% | [16] 57.8% | [17] 88.1% | [18] 19.3%
active: [6] -16.9% | [7] -69.7% | [9] 7.49% | [10] -54.9% | [12] 9.77% | [13] -10.3% | [14] -16.8% | [15] -86.3% | [19] 9.23% | [20] 1.21%

NCCCNc1nc2ccc(Cl)cc2c2c(=O)c3cc(F)ccc3sc12
active: [5] -68.8% | [12] -38.7% | [14] 3.44%
inactive: [1] 82.9% | [2] 91.9% | [3] 74.9% | [4] 81.9% | [6] 30.3% | [7] 62.4% | [8] 58.2% | [9] 72.7% | [10] 31.9% | [11] 24.4% | [13] 103% | [15] 62.3% | [16] 53.2% | [17] 103% | [18] 70.7% | [19] 98.3% | [20] 55%

COc1ccc(OC)c(/C=C/c2nnc(Nc3ccccc3)o2)c1
inactive: [1] 97.3% | [2] 89.7% | [3] 99.6% | [4] 106% | [5] 97.2% | [6] 62.5% | [7] 82.3% | [8] 96.5% | [9] 87.4% | [10] 129% | [11] 93.3% | [12] 83.2% | [13] 116% | [14] 95% | [15] 93.6% | [16] 98.5% | [17] 91.1% | [18] 103% | [19] 117% | [20] 110%

Cc1nc2ccccc2c(/C=C/c2ccccc2)c1C(=O)/C=C/c1ccc(C(F)(F)F)cc1
active: [1] -33.6% | [2] -42.2% | [3] 2.79% | [4] -21.9% | [5] -71.6% | [6] -64.8% | [7] -1.91% | [9] -76.4% | [10] -25.7% | [11] -88.7% | [12] 1.82% | [13] -61.4% | [14] -43.7% | [15] -81.7% | [16] -6.77% | [17] -74.2% | [18] -84.9% | [19] -21.9% | [20] -31.3%
inactive: [8] 75.3%

O=c1c2cccc(F)c2sc2c(NCCCNCCO)nc3ccccc3c12
inactive: [1] 49.9% | [2] 58% | [3] 44% | [4] 45.3% | [6] 15.4% | [7] 44.4% | [8] 26.9% | [9] 48.5% | [11] 23.7% | [13] 74% | [15] 50.8% | [16] 41.9% | [17] 63.7% | [18] 41.1% | [19] 85.6%
active: [5] -40.4% | [10] -44.4% | [12] -20% | [14] 5.79% | [20] -58.5%

COc1c(N2CC3CCCN(C(C)=O)C3C2)c(F)cc2c(=O)c(C(=O)N[C@H]3C(O)[C@@H](O)C(CO)O[C@H]3O)cn(C3CC3)c12 (stereo not given in full)
inactive: [1] 105% | [2] 108% | [3] 106% | [4] 103% | [5] 108% | [6] 103% | [7] 94.9% | [8] 103% | [9] 101% | [10] 110% | [11] 112% | [12] 103% | [13] 117% | [14] 103% | [15] 128% | [16] 92.3% | [17] 103% | [18] 103% | [19] 103% | [20] 110%
